This excerpt belongs to a sample that is enriched for hits.
Pf Dd2 growth: blocks in vitro growth of P. falciparum Dd2. P. falciparum Dd2 growth, SYBR Green, 72 h. Potency, µM (doses to about 28.9 µM), hits mostly inhibitors. hit rate 4.3% among 120,000. AID 1347417; active means well fitted inhibition curve with a large enough effect; further: nearly all actives have a fitted effect of over 65% in size
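Infected erythrocytes (Dd2, 0.3% parasitemia, 2.5% hematocrit final) are added to compound in RPMI-1640/Albumax II medium, grown 72 h at 37C in low oxygen, then lysed with saponin/Triton-X containing SYBR Green and read by fluorescence.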
A number is an active result; i = inactive; ! = a repeat was not active; [ ] = another dose, or the depositor's remark.

SMILES	Pf Dd2 growth
CC(C)CN(C1CCOCC1)C1CN(S(=O)(=O)c2ccc(F)cc2)C1	i
O=C(CN1CCCc2nc(C3CC3)ncc2C1=O)NCc1ccco1	i
COCC(=O)NC1CCC12CCN(C(=O)c1ccc3ccccc3n1)CC2 (stereo not given)	i
O=C(NCc1ccc2c(c1)OCO2)c1ccc2c(c1)N(C(=O)c1ccc(F)cc1)CC2	i
CC(C)c1nncn1C1CCN(S(=O)(=O)c2ccccc2F)CC1	i
CCCN(CCC)CCNC(=O)C1CCN(c2nc3ccc(CC)cc3s2)CC1	7.1µM
CCc1ccc(NC(=O)CSc2nc(-c3cccc(OC)c3)nc3c2Cc2c(CO)cnc(C)c2O3)cc1	3.5µM
O=C(Cc1ccc(F)cc1)Nc1ccc2ncnc(N3CCCCC3)c2c1	i
OCC1(CN2CCCC2)CCN(Cc2cnn(-c3ccccc3)c2)CC1	i
O=C1CC(c2noc(-c3cccc(F)c3)n2)CN1c1ccc(F)c(Cl)c1 (stereo not given)	i
COCC1CN(C)CC12CCN(C(=O)c1cnco1)CC2 (stereo not given)	i
c1nc(N2CCOCC2)c2c3c(sc2n1)CN(CC1CCCCC1)CC3	2.8µM
CCCS(=O)(=O)N1CC(c2nc(CCOc3cccc(C)c3)no2)C1	i
COCC1CN(C(=O)Cc2ccccc2F)CC12CCNCC2 (stereo not given)	i
O=C1OCC2(CCN([S+](=O)([O-])c3ccc(C(F)(F)F)cc3)C2)N1Cc1ccccn1 (stereo not given)	i
COc1cccc(NC(=O)NC[C@H]2O[C@@H](CO)[C@@H](O)[C@H]2N2CCN(c3ccccc3OC)CC2)c1	i
CCN(CC)[C@H]1[C@@H]2OC[C@@H](O2)[C@@H](NCc2ccc(N(C)C)cc2)[C@@H]1O	i
O=C(NCc1ccccc1)c1ccc(CSc2nc3cccnc3n2Cc2ccccc2)cc1	i
O=C(C1CCC(=O)N(C2CCCC2)C1)N1CC(OCc2ccccc2F)C1 (stereo not given)	i
O=C(CCc1ccccc1)N1CCC(N2CC3CC(C2)[C@H]2CCCC(=O)N2C3)CC1 (stereo not given in full)	i
O=C(c1ccccc1)N1CCC(N(C(=O)C2CC2)C2CCOCC2)CC1	i
O=C1NC(=NC2CCCC2)C2(CCN(Cc3ccc(F)cc3)C2)N1c1cc(F)cc(F)c1 (stereo not given)	2µM
CCCCNC(=O)C1CCCN(C2CCN(Cc3ccncc3)CC2)C1 (stereo not given)	i
c1ccc(-c2cc3c(cn2)CN(Cc2ccc4[nH]ccc4c2)CCN3)cc1	6.3µM
CCN1c2cc(C(=O)Nc3ccc(C(N)=O)cc3)ccc2C(=O)N2CCCCC21 (stereo not given)	i
SMILES	Pf Dd2 growth
c1ccc(CCCc2noc(-c3ccc(N4CCCNCC4)nc3)n2)cc1	i
CCOC(=O)c1ccc(N2C(=O)c3n[nH]c(-c4cccs4)c3C2c2ccc(C)cc2)cc1 (stereo not given)	i
CCNC(=O)N1CCC(c2noc(COc3ccc(C)cc3)n2)CC1	10µM
FC(F)(F)c1cccc(Nc2ncc(-c3cccnc3)c3c2OCC3)c1	8.9µM
COc1cccc(-c2nc(-c3nnn4c3COC(c3ccc(C)cc3)C4)no2)c1OC (stereo not given)	i
Cc1ccn2c(Nc3ccc(C(C)C)cc3)c(-c3cccs3)nc2c1	11µM
CC(C)(C)C(=O)N1CCC(OC2CCN(Cc3ccccc3)CC2)CC1	i
CNC(=O)c1cc(-c2cnn(C)c2C)cc2c1OCCN2Cc1cccnc1	i
Cc1ccc(NC(=O)Cn2c(N3CCC(C)CC3)nc(C)cc2=O)c(C)c1	i
COCCN1CCC2(CCC1=O)CCN(C(=O)CCn1nc(C)cc1C)CC2	i
CCn1c(C2CCN(S(=O)(=O)c3ccc(OC)cc3)CC2)nn(C)c1=O	i
Cc1cc(C(=O)N2CCOc3ccc(CCC(N)=O)cc3C2)nn1C	i
CCOc1ccc(-c2ccc(NS(=O)(=O)c3cc(C)ccc3OC)cc2)nn1	10µM
COc1ccc(C(=O)Nc2nc3n(n2)C(c2ccc(Cl)cc2)C=C(c2ccccc2)N3)cc1OC (stereo not given)	7.9µM
O=C(COc1ccc(-c2nnc3n2CCCC3)cc1)Nc1ccc(F)cc1	5.62µM
O=Cc1cccc(N2CCN(C(=O)Nc3ccccc3)CC2=O)c1	i
O=C(c1cccs1)N1CCCN(C(=O)C2CC2)c2ccccc21	i
CC(C)(CN1CCC(Cc2cccc(C(=O)O)c2)C1)N1CCOCC1 (stereo not given)	i
Cc1ccc(N(C)S(=O)(=O)c2ccc3[nH]c4c(c3c2)CCCC4)cc1	i
Cc1cccc(NC(=O)CSc2ccc(-c3sc(-c4ccccc4)nc3C)nn2)c1C	i
COc1ccc(C)cc1NC(=O)Cn1c(-c2ccc(F)cc2)nc(C)c(CCO)c1=O	i
O=C(c1c[nH]c2ccccc12)N1CCN(c2cc(-c3cccs3)[nH]n2)CC1	i
O=C(c1ccc(Cl)nc1)N1CCC2(C1)C(=O)N(CCc1ccccc1)c1ccccc12 (stereo not given)	13µM!
Cc1ccccc1CSc1nc2c(sc3ccccc32)c(=O)n1CCCC(=O)NCCCOC(C)C	11.2µM
Cn1c(C(=O)NCCCc2nnc(N)s2)cc(=O)n(C)c1=O	i
SMILES	Pf Dd2 growth
CN1CCN(c2nc3c(c(=O)[nH]2)CCN(Cc2cn[nH]c2-c2ccccc2)CC3)CC1	i[5.79 µM]
CN(C)c1ccc(C(=O)N2CCC[C@H]2c2nc(-c3ccc(F)cc3)no2)cc1	i
Clc1ccc(-c2noc3ncnc(N4CCCCC4)c23)cc1	i
COc1ccc(NC(=O)CCCSc2nc(-c3ccco3)cc(C(F)(F)F)n2)cc1	i
CN1CCC(N[C@@H]2CO[C@H](CNC(=O)CC(C)(C)C)[C@H]2O)CC1	i
Cc1cccc(NC(=O)Cn2nc3n(c2=O)CCCCC3)c1	i
O=C(Cc1ccccc1)N1CCCN(c2cc(-c3ccc(Br)cc3)[nH]n2)CC1	i
CCNC(=O)NC[C@H]1O[C@H](Cc2cc(CN(C)Cc3ccccc3)on2)CC[C@@H]1O	i
COCC(=O)N1CC[C@H](n2nnc(C(N)=O)c2C(N)=O)C[C@H]1C(=O)N[C@H](Cc1c[nH]c2ccccc12)C(N)=O	i
O=C(C1CC1)N(C1CCOCC1)C1CCN(S(=O)(=O)c2cc(F)cc(F)c2)CC1	i
Cc1cc(C)n(Cc2ccc(C(=O)NCC3Cn4cccc4CN3Cc3ccccc3)o2)n1 (stereo not given)	5µM
O=C(Cc1ccc(Cl)cc1)Nc1ccc2oc(-c3ccccc3F)nc2c1	i
Cc1cc(C)cc(NC(=O)C2CC(=O)N(c3n[nH]c4cccc(F)c34)C2)c1 (stereo not given)	i
N#Cc1ccc(CN2CCC3(CC2)COc2ccccc2NC3=O)cc1	10µM
CCc1ccc(NC(=O)N2CCN(C)C3(CCC(=O)N(C)CC3)C2)cc1 (stereo not given)	i
Cn1cc([C@@H](NC(=O)CN2CCOc3ccccc3C2)C2CC(O)C2)cn1 (stereo not given in full)	i
O=C(NC1CCCCCCC1)C1CCCN(C2CCN(Cc3ccncc3)CC2)C1 (stereo not given)	13µM
CC(C)CN1C(=O)COC[C@@H]1[C@H](O)c1ccc(NC(=O)CC(C)(C)C)cc1	i
CCc1noc(-c2cn(C3CCN(C(=O)c4ccc(OC)cc4)CC3)nn2)n1	i
CN(C)CCNC(=O)c1ccc(-c2ccc(N3CCCCCC3)nc2)cc1	i
CCOc1ccc(-c2nnc(SCC(=O)Nc3ccc(C)cc3C)o2)cc1	i
CC1(C)[C@H]2CC[C@@H](CNC(=O)c3cccnc3)[C@@H]1C2	i
